An excerpt weighted towards active compounds, which were near 1.6% of everything screened.
V-ATPase pH: regulators of yeast V-ATPase proton transport; response, % at 10 µM; S. cerevisiae, pHLuorin cytosolic pH fluorescence; 350,000 tested, 0.37% active; in the data active = response mostly above about 7.3%, no sharp cut-off; inactive = mostly below about 5.4%; also: actives read high
PG9 Ab binder: binds the HIV-1 gp120 antibody PG9; inhibition, % at 6.7 µM; 360,000 tested, 0.43% active; AID 624416; TR-FRET gp120-PG9 antibody binding; in the data active = inhibition above about 8.5%
NR1D1 modulator: Rev-erb alpha (human) modulation; AID 1259318; activity, % at 10 µM; 370,000 tested, 0.79% active; P20393; Rev-erbα–FITC-DNA binding, fluorescence polarization, 90 min;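 active = activity above about 14%, limit read from the data; passing the limit was not always enough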;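 also: 0% = DMSO wells with 35 nM protein and 100% = DMSO wells with 750 nM protein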
NPR1 activator: GC-A (human) enzyme activation; 370,000 tested, 0.14% active; activation, % at 10 µM; P16066; HEK293 GC-A cells, cGMP TR-FRET, EC30 ANP; 0% at EC30 ANP, 100% saturating ANP; in the data active = activation above about 40%
GC-B act: GC-B (human) receptor activation | P20594 | HEK293-GC-B cells, CNP EC30, cGMP TR-FRET; 0% at EC30 CNP, 100% saturating CNP | activation, % at 10 µM | 370,000 tested, 0.11% active;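 active = activation at 10 µM reaching about 35% in either raw or pattern-adjusted values, limit read from the data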
PG9 bind confirm: PG9 antibody binding, confirmed; 1,500 tested, 90% active; TR-FRET PG9 antibody binding, biochemical; inhibition, % at 6.7 µM; AID 651571; shares compounds with PG9 Ab binder; in the data active = inhibition above about 9%
PGV04 counter: counter-screen for PG9 binders: binding control antibody PGV04; shares compounds with PG9 Ab binder; TR-FRET PGV04 antibody-gp120 binding, biochemical; inhibition, % at 6.7 µM; 1,500 tested, 95% active; in the data active = inhibition above about 9.5%
* marks the source's active call; other numbers are inactive results.

O=C(CNS(=O)(=O)c1cccc(Cl)c1)Nc1ccc(-c2nc3ccccc3s2)cc1 was read as V-ATPase pH 4, PG9 Ab binder -2, NR1D1 modulator -5, NPR1 activator -1 and GC-B act -2.
CC(C)CNC(=O)OCc1cn(Cc2ccccc2C(F)(F)F)nn1 was read as NR1D1 modulator 5, NPR1 activator 2 and GC-B act 0.
Screening CSc1ncccc1C(=O)OCC(=O)c1ccc(C)s1 returned V-ATPase pH -4, PG9 Ab binder 16*, NR1D1 modulator 17, NPR1 activator 2, GC-B act -3, PG9 bind confirm 16* and PGV04 counter 38*.
`C1=Cc2cccc(OCC3CNCCO3)c2C1` (stereo unspecified) gave NR1D1 modulator 1.
`Cn1c(/C=C/c2ccc(Br)cc2)nc2ccccc2c1=O` gave V-ATPase pH -73, PG9 Ab binder 46*, NR1D1 modulator 14, NPR1 activator 0, GC-B act -7, PG9 bind confirm 15* and PGV04 counter 29*.
Screening Cc1ccc(Cc2c(-c3ccc(C)cc3)nc3cc(C)ccn23)cc1 returned V-ATPase pH 1, PG9 Ab binder 1, NR1D1 modulator -8, NPR1 activator 29 and GC-B act 29.
Screening O=S1(=O)c2c(NCc3ccco3)cccc2Oc2ccccc2CN1Cc1cn(Cc2ccc(C(F)(F)F)cc2)nn1 returned NR1D1 modulator -2, NPR1 activator 3 and GC-B act 5.
Screening CCn1c(=S)[nH]c2scc(-c3cccs3)c2c1=O returned V-ATPase pH -2, PG9 Ab binder 11*, NR1D1 modulator -6, NPR1 activator 6, GC-B act -3, PG9 bind confirm 6 and PGV04 counter 11*.
For CCOC(=O)CNC(=O)CSc1nc(C)cc(C)c1C#N the results were V-ATPase pH 1, PG9 Ab binder -1, NR1D1 modulator -6, NPR1 activator 5 and GC-B act -3.
`COc1ccc(S[C@]2(C(=O)N3CCCC3)CC(=O)N(c3ccccc3OC)[C@@H]2c2ccc(OC)cc2)cc1` gave NR1D1 modulator -4, NPR1 activator -2 and GC-B act -1.
For CCc1nnc2sc(-c3cc(-c4ccccc4)nc4ccccc34)nn12 the results were V-ATPase pH -2, PG9 Ab binder 8.6*, NR1D1 modulator 13, NPR1 activator 13, GC-B act 13, PG9 bind confirm 7 and PGV04 counter 10*.
Cc1ccc(-c2c(C#N)c(N)n(-c3ccccc3C)c(=O)c2C#N)cc1 was read as PG9 Ab binder -1, NR1D1 modulator -4, NPR1 activator 1 and GC-B act 4.
CC(C)c1nc2sc3c(=O)[nH]cnc3c2c2c1CCC2 was read as V-ATPase pH 4, PG9 Ab binder 9.6*, NR1D1 modulator 6, NPR1 activator 5, GC-B act -3, PG9 bind confirm 20* and PGV04 counter 26*.
COc1ccc(NC(=O)COc2ccc(/C=N/O)cc2OC)cc1 was read as V-ATPase pH 4, PG9 Ab binder 2, NR1D1 modulator -8, NPR1 activator 1 and GC-B act -7.
CN(CC(=O)NC1CCCCCC1)S(=O)(=O)c1ccc(F)cc1 was read as V-ATPase pH -2, PG9 Ab binder -2, NR1D1 modulator -5, NPR1 activator 1 and GC-B act 8.
`COc1cccc2cc(C(=O)C3=C(O)C(=O)N(CCN(C)C)C3c3ccc(F)cc3)oc12` (stereo unspecified) gave V-ATPase pH -1, PG9 Ab binder 21*, NR1D1 modulator 1, NPR1 activator 2, GC-B act 4, PG9 bind confirm 31* and PGV04 counter 41*.
`O=C(Cc1ccccc1)Nc1nnc(-c2cccs2)s1` gave V-ATPase pH 0, PG9 Ab binder 12*, NR1D1 modulator 9, NPR1 activator 2, GC-B act 2, PG9 bind confirm 19* and PGV04 counter 31*.

Source: PubChem BioAssay (several laboratories)
